We go through one molecule from PubChem BioAssay (EPA / NIEHS).

Test [1] is described as follows: CCTE_Shafer_MEA_dev_firing_rate_mean: CCTE's Neural Network Formation Assay for Mean Firing Rate, Shafer Lab (AID 2284031). An outline of the steps:
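Steps: seed rat cortical cells (1.5 x 10^5/well) with laminin on PEI-coated MEA; dose day 0; record DIV 5/7/9/12, full media and compound exchange after DIV 5 and 9 recordings; compute well-mean firing rate AUC.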

Test [2] is described as follows: CCTE_Shafer_MEA_dev_per_burst_spike_percent: CCTE's Neural Network Formation Assay for Percent of Spikes in a Burst, Shafer Lab (AID 2284032). The method, boiled down: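 Value is trapezoidal AUC over recordings on days 5, 7, 9 and 12 of the well-mean fraction of spikes falling in single-electrode bursts; rat cortical cultures exposed continuously from plating, treatment renewed DIV 5 and 9, fitted downward against DMSO.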

Test [3] can be described thus: CCTE_Shafer_MEA_dev_active_electrodes_number: CCTE's Neural Network Formation Assay for Number of Active Electrodes, Shafer Lab (AID 2284040; active = hit-call score of the fitted dose curve at least 0.9, where 1 is the maximum). The method, boiled down:
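Counts electrodes per well firing at least 5 spikes/min, recorded on days 5, 7, 9 and 12 in rat cortical cultures dosed continuously from plating (treatment refreshed DIV 5, 9). Value is the area under the curve over recordings, fitted downward relative to DMSO.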

A short description of test [4]: CCTE_Shafer_MEA_dev_burst_rate: CCTE's Neural Network Formation Assay for Burst Rate, Shafer Lab (AID 2284042). An outline of the steps:
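Rat primary cortical cultures on PEI/laminin MEA; compound from plating, re-dosed at DIV 5, 9 media change. Single-electrode bursts/recording length, well mean of active electrodes; AUC over DIV 5–12 recordings; loss-of-signal vs DMSO.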

The nature of test [5]: CCTE_Shafer_MEA_dev_bursting_electrodes_number: CCTE's Neural Network Formation Assay for Number of Bursting Electrodes, Shafer Lab (AID 2284043; active = hit-call score of the fitted dose curve at least 0.9, where 1 is the maximum). The method, boiled down:
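Counted: electrodes with burst rate ≥1 per 2 min in each well. Cells: primary rat cortex, 1.5 x 10^5/well, on 16-electrode MEA wells. Exposure: DIV 0–12, compound renewed DIV 5 and 9. Recording days 5, 7, 9, 12; AUC vs DMSO baseline.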

Test [6] is described as follows: CCTE_Shafer_MEA_dev_per_burst_interspike_interval: CCTE's Neural Network Formation Assay for Burst Interspike Interval, Shafer Lab (AID 2284044). The method, boiled down:
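Readout is the average time between spikes inside single-electrode bursts, taken as a well mean across bursting electrodes. Cortical neurons from rat developed networks on MEA plates under continuous 12-day exposure; recordings on days 5, 7, 9 and 12 were integrated by trapezoidal AUC.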

The nature of test [7]: CCTE_Shafer_MEA_dev_burst_duration_mean: CCTE's Neural Network Formation Assay for Mean Burst Duration, Shafer Lab (AID 2284045). The method, boiled down:
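Network-formation assay in primary rat cortical neurons; treatment spans twelve days of development. Mean burst duration per well is integrated by trapezoidal AUC and fitted in the loss-of-signal direction against DMSO baseline.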

Test [8] can be described thus: CCTE_Shafer_MEA_dev_interburst_interval_mean: CCTE's Neural Network Formation Assay for Mean Interburst Interval, Shafer Lab (AID 2284046).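 Also: well-mean interburst interval of bursting electrodes as AUC over four recording days; curve fitted for decrease in interburst interval relative to DMSO.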 An outline of the steps: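 Rat cortical neurons, 1.5 x 10^5 cells/well, 48-well MEA; compound from day 0 through DIV 12, media and treatment renewed DIV 5/9. Recordings DIV 5, 7, 9, 12; well-mean interburst interval → trapezoidal AUC, loss direction vs DMSO.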

The nature of test [9]: CCTE_Shafer_MEA_dev_inter_network_spike_interval_mean: CCTE's Neural Network Formation Assay for Mean Inter-network Spike Interval, Shafer Lab (AID 2284047). An outline of the steps:
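Primary rat cortical neurons on PEI-coated 48-well MEAs (16 electrodes/well) were exposed from plating day 0 to DIV 12, with dosing renewed at DIV 5 and 9. Recordings at DIV 5, 7, 9, 12 were collapsed by trapezoidal AUC, loss-of-signal fit vs DMSO.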

Test [10] can be described thus: CCTE_Shafer_MEA_dev_network_spike_number: CCTE's Neural Network Formation Assay for Number of Network Spikes, Shafer Lab (AID 2284048). An outline of the steps: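 Extracellular recordings from 16-electrode wells track network formation in rat cortical cultures under continuous treatment from plating. The endpoint is network spike number, expressed as AUC across DIV 5–12 relative to DMSO vehicle.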

Test [11] in a line: CCTE_Shafer_MEA_dev_network_spike_peak: CCTE's Neural Network Formation Assay for Mean Number of Electrodes in Network Spike, Shafer Lab (AID 2284049). The method, boiled down: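 Continuous 12-day exposure of rat cortical cultures, starting at plating, on MEA plates. Endpoint: electrodes participating in network-spike peaks, AUC across DIV 5–12, DMSO as negative control.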
The nature of test [12]: CCTE_Shafer_MEA_dev_spike_duration_mean: CCTE's Neural Network Formation Assay for Mean Spike Duration, Shafer Lab (AID 2284051).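 Also: mean network spike duration pooled as area under curve over DIV 5 to 12 recordings.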 An outline of the steps: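 Rat cortical primary cultures, 48-well MEA (16 electrodes/well); compound from plating, renewed DIV 5, 9. Network spike duration (AxIS adaptive detector) recorded DIV 5/7/9/12, combined as trapezoidal AUC; loss direction vs DMSO.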

A short description of test [13]: CCTE_Shafer_MEA_dev_network_spike_duration_std: CCTE's Neural Network Formation Assay for Standard Deviation of Network Spike Duration, Shafer Lab (AID 2284052).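 Also: area under curve of spike duration SD across recording days 5 to 12; hits are decreases in network spike duration SD versus DMSO vehicle.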 An outline of the steps: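 Rat cortical cultures, 1.5 x 10^5 cells/well, exposed continuously from plating to DIV 12 with media/compound renewal at DIV 5, 9. Spontaneous activity recorded DIV 5/7/9/12, AxIS adaptive spike detector; AUC across days; negative direction vs DMSO.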

The nature of test [14]: CCTE_Shafer_MEA_dev_per_network_spike_spike_number_mean: CCTE's Neural Network Formation Assay for Mean Number of Spikes in a Network Spike, Shafer Lab (AID 2284053). The method, boiled down:
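Rat cortical primary cultures on 48-well MEA; compound from day 0, re-dosed with full media change DIV 5, 9. Recorded DIV 5, 7, 9, 12; spikes in 0.05 s window at network-spike peak ÷ total network spikes; AUC; loss vs DMSO.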

A short description of test [15]: CCTE_Shafer_MEA_dev_per_network_spike_spike_percent: CCTE's Neural Network Formation Assay for Percent of Spikes in a Network Spike, Shafer Lab (AID 2284054). An outline of the steps:
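Developing networks of rat cortical neurons are dosed at day 0 and recorded extracellularly four times up to day 12. The endpoint is the area under the curve of percent spikes in network spikes, fitted in the negative direction relative to DMSO.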

A short description of test [16]: UKN5_HCS_SBAD2_cell_viability: Viability Assessment in the University of Konstanz (UKN) Leist Lab Neurite Outgrowth Assay in human iPSC-derived immature Dorsal Root Ganglia Neurons (UKN5) (AID 2284056). The method, boiled down: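 iPSC-derived immature peripheral neurons (SBAD2) seeded on Matrigel with CHIR99021, SU5402 and DAPT, dosed 1 h later for 24 h. Viability from Hoechst H-33342 and calcein-AM live staining, high-content imaging; bidirectional fit versus DMSO.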

Test [17] in a line: CCTE_Shafer_MEA_dev_LDH: CCTE's Lactate Dehydrogenase Assay for Cytotoxicity in the Neural Network Formation Assay, Shafer Lab (AID 2284068; active = hit-call score of the fitted dose curve at least 0.9, where 1 is the maximum;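 also: exposure for twelve days from plating with re-dosing on DIV 5 and 9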). An outline of the steps:
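Rat cortical primary neurons, MEA culture; dosing day 0–12, full medium plus compound exchange DIV 5, 9. Read-out: LDH enzyme activity, spectrophotometric. DMSO = negative control/baseline; signal loss → cytotoxicity.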

Test [18] is described as follows: UKN5_HCS_SBAD2_neurite_outgrowth: University of Konstanz (UKN) Leist Lab Neurite Outgrowth Assay in human iPSC-derived immature Dorsal Root Ganglia Neurons (UKN5) (AID 2284070). Particulars: actives raise or lower the signal. The method, boiled down:
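Thaw, seed on Matrigel (100.000 cells/cm2), dose 1 h later; at 23 h live-stain with H-33342 and calcein-AM for 60 min; image at 24 h. Neurite area fitted bidirectionally vs DMSO.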

The nature of test [19]: CCTE_Shafer_MEA_dev_AB: CCTE's Alamar Blue Assay for Cytotoxicity in the Neural Network Formation Assay, Shafer Lab (AID 2284083; active = hit-call score of the fitted dose curve at least 0.9, where 1 is the maximum;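 also: resazurin reduction fluorescence as viability of cultured neurons; twelve days of exposure from plating with re-dosing on DIV 5 and 9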). An outline of the steps:
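Rat cortical primary cultures, 1.5 x 10^5 cells/well on MEA; continuous compound exposure over 12 days of network development, re-dosed with full medium change DIV 5 and 9. Alamar Blue fluorescence; loss of signal = cytotoxicity vs DMSO baseline.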
A general note: Alamar Blue is a resazurin reagent that responds to reducing activity.

Test [20] in a line: CCTE_Shafer_MEA_dev_correlation_coefficient_mean: CCTE's Neural Network Formation Assay for Mean Correlation Coefficient, Shafer Lab (AID 2284093). An outline of the steps:
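Rat cortical cultures, 1.5 x 10^5 cells/well, dosed from day 0 for 12 days. Spontaneous spikes recorded DIV 5/7/9/12; electrode-pair correlation coefficients averaged, AUC taken. Fit in loss direction vs DMSO.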

Test [21] in a line: UKN2_HCS_IMR90_neural_migration: University of Konstanz (UKN) Leist Lab Neural Crest Cell Migration Assay in human induced IMR90 Pluripotent Stem Cells (UKN2) (AID 2284204). Particulars: actives raise or lower the signal. The method, boiled down: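 Using a 96-well stopper format with PLO/laminin/fibronectin coating, neural crest cells from iPSC migrate in cytokine-supplemented N2-S medium; after 24 h, chemicals are applied for a further 24 h, then cells are imaged after dye staining.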

The nature of test [22]: UKN4_HCS_LUHMES_neurite_outgrowth: University of Konstanz (UKN) Leist Lab Neurite Outgrowth Assay in human LUHMES cells (UKN4) (AID 2284206). As to conditions: actives raise or lower the signal. The method, boiled down: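 Human LUHMES cells were differentiated for two days, replated and treated with chemicals for 24 h. Neurite outgrowth was quantified as calcein-stained neurite area by HCS imaging, fitted bidirectionally relative to DMSO.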

Test [23] in a line: UKN4_HCS_LUHMES_cell_viability: Viability Assessment in the University of Konstanz (UKN) Leist Lab Neurite Outgrowth Assay in human LUHMES cells (UKN4) (AID 2284232). An outline of the steps:
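Cells switched to differentiation medium at day 0, replated on day 2 in medium lacking cAMP and GDNF, and compound-treated once attached. Live staining began 23.5 h later, imaging followed at 24 h.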

A short description of test [24]: UKN2_HCS_IMR90_cell_viability: Viability Assessment in the University of Konstanz (UKN) Leist Lab Neural Crest Cell Migration Assay in human induced IMR90 Pluripotent Stem Cells (UKN2) (AID 2284233).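 Also: viability of neural crest cells differentiated from IMR90 iPSC measured by calcein-AM fluorescence imaging; cells exposed to compound for 24 h after a 24 h migration phase.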 An outline of the steps:
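cMINC format, iPSC-derived neural crest (IMR90); 24 h migration (EGF/FGF, N2-S), then 24 h toxicant. Calcein-AM/H-33342 stain 30 min; fluorescence intensity by HCS; DMSO-normalised, bidirectional fitting.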

SMILES strings stand for the structures. Records with an inconclusive call do not appear. The source made the active and inactive calls. The calls were made as follows, unless noted: active = hit-call score of the fitted dose curve at least 0.9, where 1 is the maximum; inactive = score below 0.9.

A word on the AC50: it is the concentration at which the activity in the assay is half-maximal. In the case of `Brc1cc(Br)c(Oc2cc(Br)c(Br)cc2Br)cc1Br`, the outcome in [1], in test [2], in [3], in [4], in [5] and in test [6] was inactive. Besides, the molecule was classed as inactive in test [7], in test [8], in [9], in test [10], in [11] and in test [12]. Further, the molecule was classed as inactive in test [13], in [14], in [15], in [16], in test [18] and in [19]. Also, the outcome in test [20], in [21], in [22], in test [23] and in [24] was inactive. Also, the AC50 in test [17] is 7.47 µM (active).
